Among the data in PubChem BioAssay AID720664 (National Center for Advancing Translational Sciences (NCATS), 2013) are Potency values, retold here.

Results filed as inconclusive are left out. A call without a number means that no potency is given here. The source made the active and inactive calls. Calls follow the shape of the dose curve; as a rule, active = well fitted inhibition curve with a large enough effect; inconclusive = small, poorly fitted or top-dose-only effect; inactive = flat fitted curve, though single readings scatter.

The assay deals with Galactokinase (Homo sapiens) (UniProt P51570). As to the kind of experiment: qHTS for Inhibitors of Human Galactokinase (GALK): SAR round 3. The following applies: ADP detection luminescence, 1 h; series mostly up to 57.5 µM. The gist of the method: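 Cherry-picked actives were retested in quantitative dose format against 5 nM human galactokinase, using 100 µM galactose and 35 µM ATP at pH 8.0 (HEPES, MgCl2, NaCl). After 1 h at room temperature, product was quantified by luminescence.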
Chain of Galactokinase (Homo sapiens) (P51570 whole entry, looked up): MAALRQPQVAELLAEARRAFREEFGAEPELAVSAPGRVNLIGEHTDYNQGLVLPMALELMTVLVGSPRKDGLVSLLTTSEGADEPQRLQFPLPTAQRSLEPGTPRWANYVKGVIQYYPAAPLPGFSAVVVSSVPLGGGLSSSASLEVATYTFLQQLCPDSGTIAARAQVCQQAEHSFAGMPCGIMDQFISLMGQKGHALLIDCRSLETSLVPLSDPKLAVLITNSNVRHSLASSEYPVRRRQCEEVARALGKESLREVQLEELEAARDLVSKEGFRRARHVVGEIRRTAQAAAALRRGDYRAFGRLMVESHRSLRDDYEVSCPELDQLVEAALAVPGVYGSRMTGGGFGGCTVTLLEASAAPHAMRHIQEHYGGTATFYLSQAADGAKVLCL
For the molecule `Cc1ccc(C2N=C(Nc3nc4ccccc4o3)NC3=C2C(=O)CCC3)s1` (stereo not drawn), the Potency entry was “inactive”.
With `O=C1CCCC2=C1C(c1ccc(Cl)cc1)N=C(Nc1nc3ccccc3o1)N2` (stereo not drawn), the Potency entry was “inactive”.
Consider `O=C1CCCC2=C1C(c1[nH]ncc1Cl)N=C(Nc1cccnc1)N2` (stereo not drawn), for which the Potency entry was “inactive”.
`O=C1CCCC2=C1C(c1[nH]ncc1Cl)NC(=NCCc1ccccc1)N2` (stereo not drawn): the Potency result was “inactive”.
Consider `O=C1CCCC2=C1C(c1[nH]ncc1Cl)N=C(Nc1nc3c(Br)cccc3o1)N2` (stereo not drawn), for which the Potency result is “inactive”.
Take `CN1C(=O)NC(c2ccccc2Cl)C2=C1CCCC2=O` (stereo not drawn): the Potency entry was “inactive”.
To `O=C1CCCC2=C1C1(CCCOC1)N=C(Nc1nc3ccccc3o1)N2` (stereo not drawn) belongs “inactive”; to `CC(C)c1nc(Nc2nc3ccccc3o2)nc2c1CCCC2`, “inactive”; to `Cc1ccc2oc(NC3=NC(c4ccccc4Cl)C4=C(CCCC4=O)N3)nc2c1` (stereo not drawn), 6.11 µM (active).
`Nc1ncc(S(=O)(=O)N2CCOCC2)s1`: the Potency entry is “inactive”.
Regarding `COC(=O)c1ccc2nc(NC3=NC(c4[nH]ncc4Cl)C4=C(CCCC4=O)N3)oc2c1` (stereo not drawn), the Potency result was “inactive”.
`O=C1CC(c2ccccc2)CC2=C1C1(CCCCC1)N=C(Nc1nc3ccccc3o1)N2` (stereo not drawn): the Potency entry was “inactive”.
For `Cc1nc(NC2=NC(c3ccccc3Cl)C3=C(CCCC3=O)N2)oc1C` (stereo not drawn), the Potency entry was “inactive”.
Consider `O=C1CCCC2=C1C(c1ccccc1I)N=C(Nc1nc3ccccc3o1)N2` (stereo not drawn), for which the Potency was 6.11 µM (active).
To `COc1cccc(C2N=C(Nc3nc4ccccc4o3)NC3=C2C(=O)CCC3)c1` (stereo not drawn) belongs “inactive”.
`COc1ccccc1NC(=O)C1=C(C)NC(Nc2nc3ccccc3o2)=NC1c1ccccc1Br` (stereo not drawn): the Potency entry was “inactive”.
To `CCC1CCC2(C1)N=C(Nc1nc3ccccc3o1)NC1=C2C(=O)CCC1` (stereo not drawn) belongs “inactive”; to `O=C1CCCC2=C1C(c1[nH]ncc1Cl)N=C(Nc1nc3cc(F)ccc3o1)N2` (stereo not drawn), “inactive”; to `CC1=C(C(=O)Nc2nc3ccccc3s2)C(c2nn(C)cc2Cl)N=C(Nc2nc3ccccc3o2)N1` (stereo not drawn), “inactive”.
Turning to `CC1=C(C(=O)N(C)c2ccccc2C)C(c2ccccc2Br)N=C(Nc2nc3ccccc3o2)N1` (stereo not drawn), the Potency entry is “inactive”.
To `CN(C)c1ccc(C2N=C(Nc3nc4ccccc4o3)NC3=C2C(=O)CCC3)cc1` (stereo not drawn) belongs “inactive”; to `O=C1CCCC2=C1C(c1[nH]ncc1Cl)N=C(Nc1ccn[nH]1)N2` (stereo not drawn), “inactive”; to `Cn1c(NC2=NC3(CCCC3)C3=C(CCCC3=O)N2)nc2ccccc21`, “inactive”.
As for `Cc1noc(C)c1S(=O)(=O)Nc1ccc(C(=O)Nc2ccc(OC(F)(F)F)cc2)cc1`, the Potency entry was “inactive”.
As for `O=C1CCCC2=C1C(c1ccccc1Br)N=C(Nc1nc3ccccc3o1)N2` (stereo not drawn), the Potency was 6.11 µM (active).
For the molecule `CN(Cc1ccccc1)C(=O)C1CCN(Cc2cccc3ccccc23)CC1`, the Potency entry is “inactive”.
The value for `O=C1CCCC2=C1C(c1[nH]ncc1Cl)NC(=NCc1ccco1)N2` (stereo not drawn) was “inactive”; that for `Cc1nc(Nc2nc3ccccc3o2)nc2c1CCCC2` was “inactive”; that for `COc1cccc2nc(Nc3nc4ccccc4o3)nc(-c3ccccc3Cl)c12` was “inactive”.
As for `O=C1CCCC2=C1C(c1[nH]ncc1Cl)NC(=NCc1ncc[nH]1)N2` (stereo not drawn), the Potency entry was “inactive”.
The value for `O=C1CCCC2=C1C(c1ccncc1)N=C(Nc1nc3ccccc3o1)N2` (stereo not drawn) was “inactive”.
`O=C1CCCC2=C1[C@@]1(CCC(c3ccccc3)C1)N=C(Nc1nc3ccccc3o1)N2` (stereo partly drawn): the Potency result was “inactive”.
The value for `O=C1CCCC2=C1C(c1[nH]ncc1Cl)N=C(Nc1nc3cccc(Cl)c3o1)N2` (stereo not drawn) was “inactive”; that for `CC1=C(C(=O)c2ccccc2)C(c2ccccc2Cl)N=C(Nc2nc3ccccc3o2)N1` (stereo not drawn) was “inactive”; that for `O=C1CCCC2=C1C(c1cccc(Oc3ccccc3)c1)N=C(Nc1nc3ccccc3o1)N2` (stereo not drawn) was “inactive”.
As for `O=C1CCCC2=C1C(c1cccc(F)c1)N=C(Nc1nc3ccccc3o1)N2` (stereo not drawn), the Potency result was “inactive”.
Take `O=C1CCCC2=C1C(c1[nH]ncc1Cl)NC(=NCc1ccncc1)N2` (stereo not drawn): the Potency result is “inactive”.
As for `CC1(C)N=C(Nc2nc3ccccc3o2)NC2=C1C(=O)CCC2`, the Potency result was “inactive”.
